Experiment [1] can be described thus: resazurin metabolic signal in HepG2 cells – cell-based, resazurin fluorescence, 24 h, PK04 Diversity Set, profiling panel (AID 1172). As to conditions: HepG2 viability, higher = more signal. Background: Resazurin is reduced to fluorescent resorufin, in cell work by metabolically active cells.
Experiment [2] is described as follows: budding yeast growth changes without added modifier – OD600, strain BY4716, 24 h, basal condition, primary screen (AID 1173). To be noted: S. cerevisiae BY4716 growth, OD600, 24 h; higher = more signal, called active from +8 up or from −8 down.
The nature of experiment [3]: viability profiling in MM1S myeloma cells – cell-based, resazurin fluorescence, basal, 24 h, PK04 Diversity Set, profiling panel (AID 1174).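 Note: MM1S multiple myeloma cell line.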 As to conditions: higher = more signal, called active from +8 up or from −8 down.
The target in experiment [4] is Dihydroorotate dehydrogenase (quinone), mitochondrial (Plasmodium falciparum (isolate 3D7)) (UniProt Q08210). Kind of experiment: inhibition of P. falciparum DHODH – biochemical, C-terminal His tag, absorbance 600 nm, primary screen (AID 1175).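 Note: recombinant parasite enzyme with a five histidine tag at its C terminus.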 As to conditions: PfDHODH enzyme, DCIP absorbance 600 nm; higher = more signal, called active from +8 up or from −8 down.
Dihydroorotate dehydrogenase (quinone), mitochondrial (Plasmodium falciparum (isolate 3D7)), sequence (Q08210 whole entry, looked up): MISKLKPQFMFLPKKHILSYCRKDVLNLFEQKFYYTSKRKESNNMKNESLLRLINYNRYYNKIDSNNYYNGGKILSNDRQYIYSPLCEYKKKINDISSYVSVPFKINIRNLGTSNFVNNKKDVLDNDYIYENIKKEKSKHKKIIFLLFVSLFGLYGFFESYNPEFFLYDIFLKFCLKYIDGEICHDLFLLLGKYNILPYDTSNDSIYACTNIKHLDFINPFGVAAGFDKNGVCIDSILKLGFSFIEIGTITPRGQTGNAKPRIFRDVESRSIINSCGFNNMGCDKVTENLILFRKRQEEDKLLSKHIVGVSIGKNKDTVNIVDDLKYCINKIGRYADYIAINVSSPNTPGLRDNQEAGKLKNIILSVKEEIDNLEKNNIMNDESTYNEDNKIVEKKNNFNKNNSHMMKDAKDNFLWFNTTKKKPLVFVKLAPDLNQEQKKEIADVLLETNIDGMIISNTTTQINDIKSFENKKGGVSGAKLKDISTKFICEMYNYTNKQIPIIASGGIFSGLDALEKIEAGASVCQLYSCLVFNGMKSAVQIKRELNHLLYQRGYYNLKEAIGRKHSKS
The nature of experiment [5]: inhibition of PAO1 biofilm formation – strain PAO1, LB-PBS medium, absorbance 600 nm, primary screen (AID 1176). To be noted: P. aeruginosa PAO1 growth/biofilm, A600, 12 h; higher = more signal.
Experiment [6] can be described thus: growth modulation of vineyard yeast isolate – strain RM11-1a, OD600, basal, 24 h, primary screen (AID 1177).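 Note: cultures grown under basal conditions with no added stressor.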 As to conditions: S. cerevisiae RM11-1a growth, OD600, 24 h; higher = more signal, called active from +8 up or from −8 down.
The nature of experiment [7]: growth of efflux-deficient E. coli DRC39 – strain DRC39, OD650, 24 h, E. coli filamentation inducers, primary screen (AID 1178).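 Note: growth measured as culture turbidity by optical density at 650 nm.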 To be noted: E. coli DRC39 acrAB, higher = more signal, called active from +8 up or from −8 down.
Experiment [8] is described as follows: growth of efflux-deficient E. coli DRC39 – strain DRC39, OD650, 48 h, E. coli filamentation inducers, primary screen (AID 1179).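 Note: screen aims at cell division blockers that make cells filament.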 To be noted: E. coli DRC39 delta-acrAB growth, higher = more signal, called active from +8 up or from −8 down.
Experiment [9] is described as follows: viability profiling in RPMI8226 myeloma cells – cell-based, resazurin fluorescence, basal, 24 h, PK04 Diversity Set, profiling panel (AID 1180).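 Note: RPMI8826 multiple myeloma cell line at 5000 cells per well.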 As to conditions: higher = more signal.
For experiment [10], the target named is E3 ubiquitin-protein ligase XIAP (Homo sapiens) (UniProt P98170). Kind of experiment: small molecules binding XIAP protein – biophysical, small-molecule microarray, fluorescence 635 nm, primary screen (AID 1181).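 Note: score merges 667 nm emission and signal to noise over triplicate slides.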 To be noted: higher = more signal.
E3 ubiquitin-protein ligase XIAP (Homo sapiens), sequence (P98170 whole entry, looked up, the tested form may be a part): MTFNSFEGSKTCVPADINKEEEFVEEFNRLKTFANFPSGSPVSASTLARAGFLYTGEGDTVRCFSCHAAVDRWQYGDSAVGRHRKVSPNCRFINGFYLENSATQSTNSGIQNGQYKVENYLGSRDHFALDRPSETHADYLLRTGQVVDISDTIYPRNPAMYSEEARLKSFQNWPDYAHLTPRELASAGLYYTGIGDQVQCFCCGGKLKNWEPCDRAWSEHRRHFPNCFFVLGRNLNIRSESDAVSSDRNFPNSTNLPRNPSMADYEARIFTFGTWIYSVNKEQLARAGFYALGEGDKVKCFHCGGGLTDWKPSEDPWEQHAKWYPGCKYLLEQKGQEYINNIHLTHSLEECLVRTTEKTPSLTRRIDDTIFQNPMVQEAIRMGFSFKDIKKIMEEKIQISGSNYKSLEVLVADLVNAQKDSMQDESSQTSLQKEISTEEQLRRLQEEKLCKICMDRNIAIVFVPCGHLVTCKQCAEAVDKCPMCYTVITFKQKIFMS
The subject of experiment [11] is XIP peptide (Xip251-270) binding. Kind of experiment: XIP fragment 251-270 binding compounds – biochemical, small-molecule microarray, fluorescence 635/667 nm, 0.1 µg/mL protein, primary screen (AID 1182). As to conditions: fluorescent protein binding, 635 nm, higher = more signal, called active from +8 up or from −8 down.
A further experiment relates to XIP peptide (Xip251-270). Kind of experiment: compounds binding XIP fragment 251-270 – biochemical, small-molecule microarray, fluorescence 635/667 nm, 0.5 µg/mL protein, primary screen (AID 1183). As to conditions: fluorescence 635 nm, higher = more signal.
Experiment [12] in a line: blood-stage malaria parasite viability loss – strain 3D7, DAPI fluorescence, 100 nL, primary screen (AID 1184).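 Note: parasites grown inside human red blood cells in medium with human serum.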 To be noted: P. falciparum 3D7 growth, 3 d, higher = more signal.
For experiment [13], the target named is Homeobox protein Hox-A13 (Mus musculus) (UniProt Q62424). Kind of experiment: disruptors of Hoxa13 oligonucleotide interaction – biochemical, fluorescence polarization, labeled oligonucleotide, primary screen (AID 1185). To be noted: Hoxa13:DNA binding, 15 min, higher = more signal, called active from +8 up or from −8 down. Background: Polarisation of emitted light reports the rotation of a fluorescent probe.
Homeobox protein Hox-A13 (Mus musculus), sequence (Q62424 whole entry, looked up): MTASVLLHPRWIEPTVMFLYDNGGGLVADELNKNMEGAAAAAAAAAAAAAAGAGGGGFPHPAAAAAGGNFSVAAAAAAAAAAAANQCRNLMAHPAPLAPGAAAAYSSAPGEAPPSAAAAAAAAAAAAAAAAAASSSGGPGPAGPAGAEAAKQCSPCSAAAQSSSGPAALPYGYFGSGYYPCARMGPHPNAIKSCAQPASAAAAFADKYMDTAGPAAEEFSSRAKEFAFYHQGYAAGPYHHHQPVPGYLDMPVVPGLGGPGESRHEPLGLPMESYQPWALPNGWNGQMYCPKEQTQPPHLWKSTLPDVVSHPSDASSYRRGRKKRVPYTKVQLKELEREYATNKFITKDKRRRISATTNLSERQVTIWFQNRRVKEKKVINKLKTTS

Experiment [14] is described as follows: blockers of DNA damage checkpoint Chk1 activation – imaging, HeLa, hydroxyurea, phospho-Chk1 antibody, percent positive cells, primary screen (AID 1186). To be noted: hydroxyurea-induced phospho-Chk1 immunofluorescence imaging, higher = more signal.
Experiment [15] in a line: blockers of DNA damage checkpoint Chk1 activation – imaging, HeLa, hydroxyurea, phospho-Chk1 nuclear intensity, primary screen (AID 1187). As to conditions: hydroxyurea-induced phospho-Chk1 immunofluorescence imaging, higher = more signal.

“And” between values parts separate entries of the source, which are not always exact repeats. Equal entries are not always repeated. The source holds several records for some structures; these can differ, active in one and inactive in another. The source made the active and inactive calls. Unless noted, the rule behind the calls is not given here.

Take `CO[C@@H]1C=CCC(=O)N2CCC[C@H]2C(=O)OC[C@H](C)C(=O)OC[C@H]1C`: the z-score in experiment [1] was 0.445; in [2], -0.774 (inactive); in [3] it was -0.694 (inactive); in experiment [5] it was -0.72 (inactive); in experiment [6], 0.134 (inactive); in experiment [7] it was 1.08 (inactive). For the same compound, the z-score in [8] was 0.858 (inactive); in experiment [9] it was 0.312; in experiment [12], 0.471; in experiment [13], -0.499 (inactive). The composite z-score in [4] was 0.634 (inactive); in experiment [10], 0.0595; in [11], 0.28 (inactive); in the experiment on XIP peptide (Xip251-270), 0.612.

Take `CCOC(=O)[C@@H]1CC=C2CC1C(=O)N1CCC[C@@H]1[C@H]2O[Si](C)(C)C(C)(C)C` (some centres undefined): the z-score in experiment [1] was -0.464 and 1.65; in experiment [2], 0.0163 (inactive) and -8.53 (active); in experiment [3] it was -0.226 (inactive) and 1.07 (inactive); in experiment [5] it was -0.0825 (inactive) and -0.377 (inactive); in experiment [6], -1.35 (inactive) and 0.069 (inactive); in experiment [7], 0.03 (inactive) and 0.867 (inactive). The z-score in [8] was 0.262 (inactive) and -0.586 (inactive); in experiment [9] it was -0.516 and 0.845; in experiment [12], 1.82 and -0.618; in [13], -1.82 (inactive) and -4.44 (inactive); in experiment [14] it was 0.113 (inactive) and -0.726 (inactive); in experiment [15] it was 0.0897 (inactive) and -0.761 (inactive). The composite z-score is -0.259 (inactive) and -0.198 (inactive) in experiment [4]; -0.343 and -0.171 in experiment [10]; -1.06 (inactive) and -0.793 (inactive) in experiment [11]; -1.29 and -0.354 in the experiment on XIP peptide (Xip251-270).

In the case of `O=C1C[C@]2(c3ccc([N+](=O)[O-])cc3)C(=O)N(Cc3ccccc3)c3cc(CO)ccc3[C@H]2N1C1CCCCC1`, the z-score in [1] was 0.981 and -0.766; in experiment [2] it was -0.0998 (inactive) and -0.919 (inactive); in experiment [3], 0.0351 (inactive) and -0.743 (inactive); in [5], 0.599 (inactive) and 1.21 (inactive); in experiment [6] it was 0.029 (inactive) and -0.21 (inactive); in [7], 0.512 (inactive) and 0.2 (inactive). Also, the z-score was 0.566 (inactive) and -0.0186 (inactive) in [8]; 0.702 and -0.966 in experiment [9]; 1.04 and -1.97 in experiment [12]; -1.48 (inactive) and -3.19 (inactive) in experiment [13]; 0.112 (inactive) and -0.427 (inactive) in experiment [14]; 0.357 (inactive) and -0.265 (inactive) in experiment [15]. The composite z-score in [4] is -2.77 (inactive) and 0.496 (inactive); in experiment [10] it was 2.56 and 0.144; in [11], -0.182 (inactive) and 0.877 (inactive); with XIP peptide (Xip251-270) it was -0.242 and 0.519.

For `COC(=O)[C@@]1(Cc2ccc(OC)cc2)[C@H]2c3cc(C(=O)N(C)C)n(Cc4ccc(O)c(OC)c4)c3C[C@H]2CN1C(=O)c1ccccc1`, the z-score in [1] is 0.613 and -0.518; in experiment [2], 1.5 (inactive) and 1.69 (inactive); in experiment [3] it was -0.475 (inactive) and -1.77 (inactive); in [5] it was -0.499 (inactive) and -0.347 (inactive); in experiment [6], 0.884 (inactive) and 1.29 (inactive); in [7], 0.247 (inactive) and 0.423 (inactive). In addition, the z-score was -0.128 (inactive) and -0.102 (inactive) in [8]; 0.381 and -2.92 in experiment [9]; -1.65 and -1.56 in experiment [12]; -5.37 (inactive) and -3.28 (inactive) in [13]; 0.402 (inactive) and -0.804 (inactive) in experiment [14]; 0.504 (inactive) and -0.921 (inactive) in experiment [15]. Moreover, the composite z-score in experiment [4] was 0.243 (inactive) and 0.355 (inactive); in experiment [10], -0.207 and 0.277; in [11], 0.371 (inactive) and 0.389 (inactive); in the experiment on XIP peptide (Xip251-270), 0.594 and 0.642.

For `CCCCN1CC=CC23O[C@@H]4C=CCCOC(=O)C4[C@H]2C(=O)N(C(C)CO)[C@@H]3C1=O` (some centres undefined), the z-score in [1] was 0.169 and -0.388; in experiment [2], -0.288 (inactive) and 1.12 (inactive); in experiment [3], -0.201 (inactive) and -0.715 (inactive); in experiment [5] it was 0.329 (inactive) and 0.137 (inactive); in experiment [6], -0.891 (inactive) and 1.05 (inactive); in [7], 0.0926 (inactive) and -0.474 (inactive). Further, the z-score in [8] is -0.25 (inactive) and -0.564 (inactive); in [9], -0.157 and -0.53; in [12] it was 0.0728 and -0.271; in [13] it was -5.84 (inactive) and -4.77 (inactive); in experiment [14], 0.34 (inactive) and -0.204 (inactive); in [15], 0.293 (inactive) and -0.258 (inactive). Besides, the composite z-score is -0.755 (inactive) and -2.42 (inactive) in experiment [4]; -0.0062 and 0.744 in [10]; -0.0981 (inactive) and -0.455 (inactive) in experiment [11]; -0.41 and -0.585 with XIP peptide (Xip251-270).

`C=CCN(CCCC)C(=O)C(c1cccs1)N(C(=O)/C=C\C(=O)O)c1ccc(CCO)cc1` (centres undefined): the z-score in [1] was -0.289 and -0.837; in experiment [2] it was -0.561 (inactive) and -0.0853 (inactive); in experiment [3], -0.508 (inactive) and -2.49 (inactive); in [5], -0.208 (inactive) and -0.469 (inactive); in experiment [6] it was 0.24 (inactive) and 0.473 (inactive); in experiment [7] it was 0.596 (inactive) and 0.709 (inactive). Besides, the z-score in [8] was 0.597 (inactive) and 0.915 (inactive); in [9], -0.213 and -0.931; in experiment [12] it was 0.28 and 0.445; in experiment [13] it was -1.28 (inactive) and -0.734 (inactive); in experiment [14], 0.655 (inactive) and -0.177 (inactive); in experiment [15], 1.04 (inactive) and 0.345 (inactive). For the same compound, the composite z-score in [4] is -0.133 (inactive) and 0.117 (inactive); in [10], -0.102 and 0.0641; in experiment [11], 1.82 (inactive) and -0.761 (inactive); with XIP peptide (Xip251-270) it was -0.319 and -1.84.

The record behind these values is PubChem BioAssay.
